Calb FLC: C. albicans growth inhibition with fluconazole, primary screen, CaCi-2 strain, Alamar Blue fluorescence; growth inhibition, % (concentration not given with the values); C. albicans CaCi-2 (fluconazole-resistant clinical isolate) + fluconazole, 48 h; actives 0.57% (n = 300,000);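 active = growth inhibition above about 58% in most replicates, limit read from the data, passing the limit was not always enough; inconclusive = exactly half the replicates above a set limit; inactive = most replicates below a set limit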;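 also: all wells also contain fluconazole at 8 µg/ml as a sub-toxic cotreatment; 0% = median of DMSO wells and 100% = median of geldanamycin control wells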
Beta apoptosis: inhibitors of cytokine-induced beta cell apoptosis, primary screen, luminescence | INS-1E cytokine-induced death, ATP luminescence, 48 h; percent of positive-control rescue, neutral wells zero | protection from apoptosis, % (test concentration not listed) | actives 0.8% (n = 300,000) | AID 435005, 2010;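 active = Every replicate reaches about 75%, or at least half do and their mean reaches it too, limit read from the data; inconclusive = At least half of replicates reach the limit but their mean does not; inactive = Under half of replicates reach the limit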;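 also: 0% = cytokine-treated negative control wells and 100% = positive control rescue; higher means more ATP so stronger rescue from cytokine killing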
Shn3 inh set2: reduction of Shn3 3'UTR firefly luciferase signal, primary screen, Schnurri-3 inhibitor project, cell-based, Clone20 osteoblasts, set 2; Clone20 osteoblast Shn3 3'UTR firefly luciferase, 24 h; inhibition, % at 12.5 µM; actives 0.52% (n = 360,000); AID 588674, 2011;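 active = mean inhibition of at least 75% with every replicate also reaching 75%; inconclusive = mean inhibition at least 75% but some replicate below; inactive = mean inhibition below 75%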;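 also: 0% = median of neutral control wells and 100% = pilot-screen positive control compound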
697 NFkB inh: inhibitors of PMA/ionomycin-induced NF-kB reporter, 697 cells, primary screen, B-cell NF-kB inhibitor project, cell-based, luminescence, uHTS | inhibition, % at 4 µM | 697 B-cell NF-kB luciferase reporter, 16 h | actives 0.33% (n = 330,000) | AID 435022, 2010; in the data active = inhibition above about 35%
Jurkat NFkB inh: inhibitors of induced NF-kB luciferase reporter, primary screen, TCR NF-kB activation inhibitor project, cell-based, luminescence, uHTS; Jurkat, PMA/ionomycin-induced NF-kB luciferase reporter; inhibition, % at 4 µM; actives 0.53% (n = 330,000); AID 435003, 2010; in the data active = inhibition above about 50%
* hit, by the source's call; ? = inconclusive; nt = no result shown. The list is not random: actives were taken first. Their share in the collection is about 2%.

SMILES | Calb FLC | Beta apoptosis | Shn3 inh set2 | 697 NFkB inh | Jurkat NFkB inh
Cc1cccn2cc(-c3c[nH]c4ccccc34)nc12 | -2 | 3 | -94 | 5 | -13
CC1(C)Cc2ccccc2C(N/N=C/c2ccc([N+](=O)[O-])cc2)=N1 | 75* | -4 | -30 | 14 | 6
CC(=O)Nc1ccc(N=Nc2ccccc2)cc1[N+](=O)[O-] | nt | nt | -43 | nt | nt
COc1ccccc1NC1=C(N2CCCCC2)C(=O)c2ccccc2C1=O | 93* | 102* | 5 | 17 | 31
O=C(/C=C/c1cc(Br)ccc1O)c1ccco1 | 93* | 10 | 12 | -9 | 11
Clc1ccc2c(N/N=C/c3cccc(Br)c3)ccnc2c1 | -4 | 81* | 27 | nt | nt
COc1cccc(C(=O)Oc2c(CN3CCOCC3)cc(Cl)c3cccnc23)c1 | 104* | 90* | 76 | -5 | 13
COc1ccc(-c2nnc(SCC(=O)N3CCCC3=O)n2N)cc1OC | nt | -2 | 6 | 9 | 8
CCOC(=O)C1CCN(C(=O)c2cc3c(-c4ccc(OC)c(OC)c4)nn(C)c3s2)CC1 | -2 | 5 | 15 | 16 | 8
Cc1cc(Cl)ccc1NC(=O)/N=C1/NC(=O)CS1 | nt | nt | -6 | nt | nt
O=S(=O)(c1ccccc1Br)N(Cc1ccccc1)CC(O)COCc1ccccc1 (configuration not stated) | nt | nt | 2 | -2 | nt
C=CCn1c(O)c(N=NC(=S)Nc2ccccc2C)c2cc(S(=O)(=O)N3CCOCC3)ccc21 | 106* | 55 | 43 | 12 | 15
O=[N+]([O-])c1ccc(-[n+]2ccc3ccccc3c2)c([N+](=O)[O-])c1 | 42 | 109* | -66 | -44 | -10
CCCSc1nsc(NC(=O)Nc2ccc(F)cc2F)n1 | 2 | 106* | -8 | -91 | -20
O=C(O)c1ccc(N=N/C(=N\Nc2ccc(C(=O)O)cc2)c2ccccc2)cc1 | 1 | 19 | -22 | -35 | 21
CCC(C)[C@@H]1NC(=O)N(CCCN2CCCC2=O)C1=O (some centres not stated) | -4 | 4 | -8 | 8 | 10
Cc1ccc(C(NC(=O)C(C)C)c2cc([N+](=O)[O-])c3cccnc3c2O)cc1 (configuration not stated) | -7 | 61 | 54 | -19 | -1
CCn1cc(C(=O)OCC(=O)Nc2c(C)n(C)n(-c3ccccc3)c2=O)c(=O)c2ccc(C)nc21 | 3 | -1 | -14 | 1 | 0
Cc1ccc2nc(-c3ccccn3)c(Nc3ccccc3C)n2c1 | 30 | 101* | 42 | -8 | -9
Cc1cc(CN2CCOCC2)c(O)c(C2(C)CCCCC2)c1 | 2 | 10 | 87* | -20 | -13
C/C(=N\N1CCN(Cc2ccccc2Cl)CC1)c1ccc(F)cc1 | 2 | -2 | nt | 23 | 17
CN1/C(=C/C(=S)NC(=O)C2CCC2)C(C)(C)c2ccccc21 | -5 | 59 | 43 | 3 | 15
COc1ccc(-n2c(O)c(/C=N/NS(=O)(=O)c3ccc(C)cc3)c3ccccc3c2=O)cc1OC | -10 | -10 | -1 | -10 | -13
CCO[C@H]1OC(C(=O)N2CCN(Cc3ccc4c(c3)OCO4)CC2)=C[C@@H](c2csc3ccccc23)[C@@H]1CCCO | 21 | 85* | 20 | 3 | 19
COc1ccc(/C=C/C(=O)OCC(=O)N2CCCCCC2)c(OC)c1 | nt | -1 | -17 | 22 | -1
SMILES | Calb FLC | Beta apoptosis | Shn3 inh set2 | 697 NFkB inh | Jurkat NFkB inh
O=S(=O)(NCCN1CCOCC1)c1ccc(Cl)s1 | 90* | -5 | -23 | 15 | 1
Cc1ccc(-c2nc(NC(=O)c3nn(C)cc3[N+](=O)[O-])sc2C)cc1 | 41 | 116* | 93* | 5 | 21
Oc1ccc(N=Nc2ccccc2C(F)(F)F)c2cccnc12 | 98* | 90* | 90* | -10 | 37
C=CC[C@@H]1C=C(C)C[C@H](C)C[C@H](OC)[C@H]2O[C@@](O)(C(=O)C(=O)N3CCCC[C@H]3C(=O)O[C@H](/C(C)=C/[C@@H]3CC[C@@H](O)[C@H](OC)C3)[C@H](C)[C@@H](O)CC1=O)[C@H](C)C[C@@H]2OC | 117* | 3 | nt | -8 | 22
COc1ccccc1OCCCCOc1ccccc1C(C)=O | ? | 100* | 41 | -9 | 13
CCN(c1cccc(C)c1)S(=O)(=O)c1cn(CC(=O)OC)c2ccc([N+](=O)[O-])cc12 | 6 | -13 | 11 | -20 | -8
CCOC(=O)c1c(NC(=O)c2nn(CC)cc2Br)sc(C)c1C | 11 | 9 | 84* | 16 | -2
C[C@@H]1CN([C@@H](C)CO)C(=O)c2cc(Br)cnc2O[C@H]1CN(C)C(=O)C1CC1 | nt | nt | -2 | nt | nt
C#CCOCCOCCOCCNc1nc(N2CCN(C(=O)CCCCCCCCCCNC(=O)[C@H]([C@@H](C)CC)n3cc(CCCCN=C(N)N)nn3)CC2)nc(N2CCN(C(=O)CCCCCCCCCCNC(=O)[C@H](CCCCN)n3cc(C[C@@H](C)CC)nn3)CC2)n1 | nt | 98* | nt | -34 | 9
CCOC(=O)c1cnc(-n2nc(C)cc2C)nc1NC1CCCC1 | -8 | 97* | ? | -46 | 8
CCC1CCCCN1S(=O)(=O)c1ccc(NC(=O)C2CC(=O)N(C(C)(C)C)C2)cc1 (configuration not stated) | nt | nt | -85 | nt | nt
CC1CC(C)(C)Nc2ccc(N=O)cc21 (configuration not stated) | 14 | nt | 93* | nt | nt
O=C1CC(C(=O)N2CCN(c3ccccn3)CC2)CN1Cc1ccccc1Cl (configuration not stated) | 5 | -5 | 3 | 18 | 20
Oc1c(Cl)cc(Cl)c2cccnc12 | ? | nt | 16 | nt | nt
COc1cc(NC2CCCCC2O)c2nc(-c3ccc(Cl)cc3)ccc2c1 (configuration not stated) | -4 | 80* | -14 | -18 | 1
Cc1cc(Nc2ccc(C)c(C)c2)c2ccccc2n1 | 12 | 43 | 19 | -44 | 11
FC(F)Oc1ccc(C2N=C(c3ccccc3)NO2)cc1 (configuration not stated) | -6 | -2 | -65 | -139 | -128
O=C(O)CN1C(=O)C(=O)N(Cc2ccc(Cl)c(Cl)c2)C1=O | -10 | 2 | -17 | -11 | -9
Cc1ccc(C2=CC(c3ccc(N(C)C)cc3)n3nnnc3N2)cc1 (configuration not stated) | 15 | 108* | 2 | -10 | 5
Cc1ccc2c(-c3csc(N)n3)c[nH]c2c1 | 0 | -3 | nt | 2 | -11
CCCc1nc2ccccc2c(=O)n1/N=C/c1ccccc1O | nt | 97* | 37 | 2 | 13
COc1cc(OC)cc(C(=O)OC/C(O)=C(\C#N)c2nc3ccccc3[nH]2)c1 | 38 | 101* | 4 | 19 | 8
O=C(Nc1ccccc1N1CCOCC1)c1ccc(S(=O)(=O)NCc2ccco2)cc1 | 108* | 1 | 7 | 4 | 10
CC(C)(C)N(CC#CCC(O)(c1ccccc1)c1ccccc1)CCO | 0 | -2 | -1 | -2 | 5
COc1cccc(/C=N/Nc2cc(-n3nc(C)cc3-c3ccccc3)ncn2)c1O | 82* | nt | 90* | 2 | 19
CCOc1cc(/C=N/Nc2cc(C)nc(-n3nc(C)cc3C)n2)ccc1O | 6 | 99* | ? | -28 | 32

Compound activity: PubChem, several laboratories
